# From PubChem BioAssay (NCATS)
# Records with an inconclusive call do not appear. Where a call stands in place of a potency, no number is given. Active and inactive are the calls of the source. Calls come from the whole dose curve; as a rule, active = well fitted inhibition curve with a large enough effect; inconclusive = small, poorly fitted or top-dose-only effect; inactive = no such curve, though single readings can be large or run the other way.
# What was measured:
# [1] = system: Zika virus NS2B-NS3 protease (unlinked complex); experiment: Primary screen GU Rhodamine qHTS for Zika virus inhibitors: Unlinked NS2B-NS3 protease assay (AID 1347159); conditions: Recombinant ZIKV NS2B-NS3 protease, Rhodamine110 substrate fluorescence; series mostly up to 107 µM; note: nearly all actives have a fitted effect of over 60% in size
# In short: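 Percent inhibition derives from the 15-min fluorescence change (ex 480, em 540 nm), normalized to no-enzyme and no-inhibitor wells. Reactions contained 25 nM NS2B-NS3 complex and 1.5 microM substrate in 10 mM Tris-HCl pH 8.0.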
# [2] = system: Zika virus NS2B-NS3 protease (linked construct); experiment: Primary screen NINDS Rhodamine qHTS for Zika virus inhibitors (AID 1347160); conditions: purified NS2B-NS3 protease, Rhodamine110 substrate fluorescence; series mostly up to 57.1 µM; note: nearly all actives have a fitted effect of over 55% in size
# In short: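 In 10 mM Tris-HCl pH 8.0 containing 0.01% Tween 20, linked NS2B-NS3 protease (25 nM final) is exposed to test compounds for 15 min. Cleavage of 1.5 microM Rhodamine110 substrate is tracked by fluorescence over 15 min.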
# Potency is the fitted concentration of half-maximal effect.
Structure (SMILES),Potency [1],Potency [2],"activity change, negative = inhibition [1]","activity change, negative = inhibition [2]"
COc1ccc(-c2ccc3c(N4CCOCC4)nc(N4CC(C)OC(C)C4)nc3n2)cc1CO (centres undefined),inactive,inactive,–,–
COc1ccc(-c2ccc(-c3cn(C(=O)N4CCCCC4c4ccccc4)nn3)cc2)cc1 (centres undefined),inactive,inactive,–,–
CC(=O)/C=C/[C@H]1[C@](C)(O)[C@@H](O)[C@H](OC(C)=O)C2C(C)(C)CCC[C@@]21C (some centres undefined),inactive,inactive,–,–
Cc1ccc(Cc2c(C)nc3nc(SCC(=O)NCCN4CCNCC4)nn3c2C)cc1,inactive,inactive,–,–
CC1(C)CC[C@]2(C(=O)O)[C@H](O)C[C@]3(C)C(=CCC4[C@@]5(C)CC[C@H](O[C@@H]6O[C@H](CO[C@@H]7OC[C@H](O)[C@H](O)[C@H]7O[C@@H]7OC[C@@H](O)[C@H](O)[C@H]7O)[C@@H](O)[C@H](O)[C@H]6O[C@@H]6O[C@H](CO)[C@@H](O)[C@H](O)[C@H]6O)C(C)(C)C5CC[C@]43C)[C@@H]2C1 (some centres undefined),inactive,inactive,–,–
C[C@@H](Oc1cc(-n2cnc3ccc(OC4CCN(C)CC4)cc32)sc1C(N)=O)c1ccccc1C(F)(F)F,inactive,inactive,–,–
CC(=O)O[C@H]1CC(C)(C)CC2[C@@]13[C@H](O)C[C@]1(C)[C@@]2(CCC2[C@@]4(C)CC[C@H](O[C@@H]5OC[C@H](O[C@@H]6O[C@H](CO)[C@@H](O)[C@H](O)[C@H]6O[C@@H]6OC[C@@H](O)[C@H](O)[C@H]6O)[C@H](O)[C@H]5O[C@@H]5O[C@H](CO)[C@@H](O)[C@H](O)[C@H]5O)C(C)(C)C4CC[C@]21C)O[C@@H]3O (some centres undefined),inactive,inactive,–,–
N#Cc1cc(F)cc(-c2nc(-c3ccccn3)no2)c1,inactive,inactive,–,–
O=C1OCC(c2ccccc2)=C1Cc1ccccc1,inactive,inactive,–,–
CCN(Cc1cccnc1)C(=O)CN(c1ccc(OC)nc1)S(=O)(=O)c1ccccc1C,inactive,inactive,–,–
CC(C)c1cc(CNc2nc(Nc3cc(C4CC4)[nH]n3)cc(N3CCN(C)CC3)n2)on1,inactive,inactive,–,–
CN1C2CCC1CC(OC(=O)[C@H](CO)c1ccccc1)C2 (some centres undefined),inactive,inactive,–,–
CN(C)CCn1cc(S(=O)(=O)c2cccc(F)c2)c2cccnc21,inactive,inactive,–,–
C=C1C(O)CC2C(C(=O)O)=COC(O[C@@H]3O[C@H](COC(=O)/C=C/c4ccc(O)cc4)[C@@H](O)[C@H](O)[C@H]3O)C12 (some centres undefined),inactive,inactive,–,–
Cc1c(C(=O)N2CCOc3ccc(-c4ccc(N)nc4)cc3C2)ccc(S(C)(=O)=O)c1F,inactive,inactive,–,–
O=C(c1cn(Cc2cncn2Cc2ccc(Br)cc2)cc1-c1cccc2ccccc12)N1CCOCC1,inactive,inactive,–,–
CC(=O)O[C@@H]1C[C@@H](OC(C)=O)C(C)(C)/C=C/[C@H](C)[C@H](OC(C)=O)[C@@]2(O)C[C@H](C)[C@H](OC(=O)c3ccccc3)[C@@H]2/C=C/1C,inactive,inactive,–,–
CC(C)C1=CC2C(CC[C@]2(C)O)[C@](C)(O)CC1 (some centres undefined),inactive,inactive,–,–
CC(=O)OC1C(c2ccccc2)CCC(c2ccccc2)C1OC(C)=O (centres undefined),inactive,inactive,–,–
CO[C@H]1/C=C\O[C@@]2(C)Oc3c(C)c(O)c4c(O)c(c5c(nc6cc(C)ccn65)c4c3C2=O)NC(=O)/C(C)=C\C=C/[C@H](C)[C@H](O)[C@@H](C)[C@@H](O)[C@@H](C)[C@H](OC(C)=O)[C@@H]1C,inactive,inactive,–,–
C=C(C)C1CCC2(C(=O)O)CCC3(C(=O)O)C(CCC4C5(C)CCC(O)C(C)(C(=O)O)C5CCC43C)C12 (centres undefined),inactive,inactive,–,–

Structure (SMILES),Potency [1],Potency [2],"activity change, negative = inhibition [1]","activity change, negative = inhibition [2]"
CCC1C(=O)OC23C=C[C@@H]4C(C(=O)O)=CO[C@H](O[C@@H]12)[C@@H]43 (some centres undefined),inactive,inactive,–,–
Cc1cc(N(C)C)ccc1-c1nc2ccc(-c3nc4ccc(N5CCN(C)CC5)cc4[nH]3)cc2[nH]1,inactive,inactive,–,–
Cc1cc(C)nc(NS(=O)(=O)c2ccc(NC(=S)NC(=O)COc3ccc(Br)cc3Cl)cc2)n1,7.08 µM (active),15.8 µM (active),–,–
C[C@H]1CC(=O)Nc2cccc(-c3cnn(C(C)(C)C)c3)c2N1,inactive,inactive,–,–
COc1cc(O)cc(C)c1C(=O)O[C@H]1[C@@H](OC(C)=O)[C@H](n2ccc(=O)[nH]c2=O)O[C@@H]1CO,inactive,inactive,–,–
CCOC(=O)C(CCc1ccccc1)NC(C)C(=O)N1C(=O)N(C)CC1C(=O)O (centres undefined),inactive,inactive,–,–
CC1(C)CC(NC(=O)C(=O)Nc2ccc(Br)cc2)CC(C)(C)N1,inactive,inactive,–,–
C/C(=C\CCC1(C)C2CCC(C2)C1(C)O)C(=O)O (centres undefined),22.4 µM (active),inactive,–,–
CN(CCc1ccc(Nc2ncc(-c3cccnc3)s2)cc1)Cc1ccccc1,inactive,inactive,–,–
CCNCc1nc2c(N)nc3ccccc3c2n1CC(C)(C)O,inactive,inactive,–,–
C=CC(=O)Nc1cc(Nc2nccc(-c3c[nH]c4ccccc34)n2)c(OC)cc1N(C)CCN(C)C,inactive,inactive,–,–
OC[C@H]1O[C@@H](OCCc2ccccc2)[C@H](O[C@@H]2OC[C@](O)(CO)[C@H]2O)[C@@H](O)[C@@H]1O,inactive,inactive,–,–
CC(=O)O[C@@H]1[C@H](O[C@@H]2O[C@@H](CO)[C@H](O)[C@H]2O)[C@@H](O[C@@H]2O[C@@H](C)[C@H](O[C@@H]3OC[C@@H](O)[C@H](O)[C@H]3O)[C@@H](O)[C@H]2O)[C@H](OC(=O)[C@]23CCC(C)(C)C[C@H]2C2=CCC4[C@@]5(C)CC[C@H](O[C@@H]6O[C@H](C(=O)O)[C@@H](O)[C@H](O)[C@H]6O[C@@H]6O[C@H](CO)[C@H](O)[C@H](O)[C@H]6O)[C@@](C)(C=O)C5CC[C@@]4(C)[C@]2(C)CC3)O[C@@H]1C (some centres undefined),–,–,10.7% [at 19.1 µM] (inactive),-19.7% [at 10.7 µM] (inactive)
CC(C)CNCc1ccc(-c2ccccc2S(=O)(=O)N2CCCC2)cc1,inactive,inactive,–,–
COc1cc2c(cc1OC)CC(=O)N(CCCNC[C@H]1Cc3cc(OC)c(OC)cc31)CC2,inactive,inactive,–,–
CCC1=CC2CN(C1)Cc1c([nH]c3ccccc13)[C@@](C(=O)OC)(c1cc3c(cc1OC)N(C)[C@H]1[C@@](O)(C(=O)OC)[C@H](OC(C)=O)[C@]4(CC)C=CCN5CC[C@]31[C@@H]54)C2 (some centres undefined),inactive,inactive,–,–
COc1cccc2cc3c(c(O[C@@H]4O[C@H](CO[C@@H]5O[C@H](CO)[C@@H](O)[C@H](O)[C@H]5O)[C@@H](O)[C@H](O)[C@H]4O)c12)C(C)OC3=O (some centres undefined),inactive,inactive,–,–
C=C1C[C@]23C[C@H]1[C@@H](O)C[C@H]2[C@@]12C=C[C@H](O)[C@@](C)(C(=O)O1)[C@H]2[C@@H]3C(=O)O,inactive,inactive,–,–
Cc1c(F)cc(C(=O)NC2CC2)cc1-c1c(F)cn2c(C(C)(C)C)nnc2c1F,inactive,inactive,–,–
O=C(Nc1nc2ccccc2n1CCc1ccccc1)c1ccccc1,inactive,inactive,–,–
CCc1c(C)nc2c(-c3cnn(-c4cc(CO)ccn4)c3)c[nH]n2c1=O,inactive,inactive,–,–

Structure (SMILES),Potency [1],Potency [2],"activity change, negative = inhibition [1]","activity change, negative = inhibition [2]"
O=C(O)CCCCCC[C@H]1C(=O)NC(=O)N1CC[C@@H](O)C1CCCCC1,inactive,inactive,–,–
CCCCC1CCN(CCCC(=O)c2ccccc2C)CC1,inactive,inactive,–,–
O=C(O)c1cc(I)ccc1NC(=O)[C@H](Cc1ccccc1)NCc1ccccc1,11.2 µM (active),15.8 µM (active),–,–
COc1ccc([C@@]2(O)c3c(ccc(CC=C(C)C)c3O)NC(=O)[C@@H]2OC)cc1,inactive,inactive,–,–
COc1cc2ncnc(Nc3ccc(F)c(Cl)c3)c2cc1NC(=O)/C=C/CN1CCCCC1,inactive,inactive,–,–
Cc1ccc(S(=O)(=O)Cc2nc(-c3ccc(C(=O)NCc4cccnc4)cc3)oc2C)cc1,inactive,inactive,–,–
COC(=O)N(C)c1c(N)nc(-c2nn(Cc3ccccc3F)c3ncccc23)nc1N,inactive,inactive,–,–
CO[C@H]1O[C@@H]2O[C@]3(C)CC[C@H]4[C@H](C)CC[C@@H]([C@H]1C)[C@@]24OO3,inactive,inactive,–,–
C#CC[C@H](c1nc2cc(Cl)ccc2c(=O)n1Nc1ccccc1)N(CCCN)C(=O)c1cccc(Cl)c1F,inactive,inactive,–,–
O=S(=O)(c1ccc(S(=O)(=O)n2cnc3ccccc32)cc1)N1CCCCCC1,inactive,inactive,–,–
CC(/C=C/C1=CC2=CC(=O)C(C)(O)C(O)C2=CO1)=C\C(C)CCO (centres undefined),inactive,inactive,–,–
CC1OC2OC(=O)C3(C)CC4=C(CO)C5=C(CC(=O)C4(C)C(C1=O)C23)C(C)(C)OC(=O)C5 (centres undefined),inactive,inactive,–,–
COc1c2cc(c(O)c1OC)-c1cc(ccc1O)CCC(O)CCCC2 (centres undefined),inactive,inactive,–,–
CC(=O)O[C@]1(C(C)=O)CC[C@H]2[C@@H]3C[C@H](C)C4=CC(=O)C=C[C@]4(C)[C@@]3(F)[C@@H](O)C[C@@]21C,inactive,inactive,–,–
O=C(Nc1ccc(-c2ccncc2)cc1)N[C@H](CO)c1ccccc1,inactive,inactive,–,–
C1CCC[C@H]2CCCN3CC[C@@H](CCCCCC[C@@H]4CCCN5CC[C@@H](CC1)O[C@@H]45)O[C@@H]23,–,–,-7.05% [at 0.23 µM] (inactive),20.2% [at 0.092 µM] (inactive)
CC(C)Oc1ccc(C(=O)NC(CNC(=O)CN(C)C)Cc2ccc(-c3cn4cccc(C(C)O)c4n3)cc2)cc1Cl (centres undefined),inactive,inactive,–,–
CC[C@@](C)(Nc1ccnc(-c2c[nH]c3ncccc23)n1)C(=O)NCC(F)(F)F,inactive,inactive,–,–
C=CC(C)(O)C(O)CC1C(C)(O)C(O)C(O)C2C(C)(C)CCCC21C (centres undefined),inactive,inactive,–,–
COC(=O)C1=CO[C@@H](O[C@@H]2O[C@H](CO)[C@@H](O)[C@H](O)[C@H]2O)C2C1C(=O)C[C@H]2C (some centres undefined),inactive,inactive,–,–
